Source: PubChem BioAssay (several laboratories)
Mtb FBA inh = Mtb FBA enzyme inhibitors, primary screen, biochemical, fluorescence, strain H37Rv | Fructose-bisphosphate aldolase (Mycobacterium tuberculosis (strain ATCC 25618 / H37Rv)), … | purified M. tuberculosis FBA, fluorescence read-out | inhibition, % at 1 µM | 360,000 compounds, 2.3% hits | AID 588726, 2011; in the data active = inhibition above about 27%;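 also: 0% = vehicle and 100% = reference inhibitor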
Target sequence (P9WQA3 whole entry, looked up): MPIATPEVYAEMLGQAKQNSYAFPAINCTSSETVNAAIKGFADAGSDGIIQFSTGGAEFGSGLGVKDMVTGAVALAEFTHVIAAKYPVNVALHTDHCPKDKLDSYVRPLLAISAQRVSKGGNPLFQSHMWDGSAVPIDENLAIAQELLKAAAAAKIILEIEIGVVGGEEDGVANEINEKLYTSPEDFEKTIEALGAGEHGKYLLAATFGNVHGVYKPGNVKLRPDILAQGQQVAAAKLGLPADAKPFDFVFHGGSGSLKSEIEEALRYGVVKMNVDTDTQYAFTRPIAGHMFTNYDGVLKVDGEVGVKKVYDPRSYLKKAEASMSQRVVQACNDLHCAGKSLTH
3CLpro inhibitor = SARS-CoV 3CLpro protease inhibitors, primary screen, biochemical, quenched FRET; Replicase polyprotein 1ab (Severe acute respiratory syndrome coronavirus), P0C6X7; recombinant SARS-CoV 3CLpro, quenched FRET peptide cleavage; inhibition, % at 6 µM; 290,000 compounds, 0.14% hits; AID 1706, 2009; in the data active = inhibition above about 12%
CCHF vOTU inh = CCHFV vOTU protease inhibitors, primary screen, biochemical, Pep-AMC substrate, fluorescence; AID 651958, 2012; Crimean-Congo hemorrhagic fever virus L polyprotein viral ovarian tumor (vOTU) protease …; 370,000 compounds, 0.55% hits; inhibition, % at 11.5 µM; also: 0% = vehicle wells with enzyme and 100% = no enzyme wells
DUSP3 inh = VHR1 phosphatase inhibitors, primary screen, biochemical, absorbance, uHTS | inhibition, % at 13.3 µM | AID 1654, 2009 | Dual specificity protein phosphatase 3 (Homo sapiens), P51452 | recombinant VHR phosphatase, pNPP absorbance | 290,000 compounds, 0.52% hits; in the data active = inhibition above about 50%
Target sequence (P51452 whole entry, looked up): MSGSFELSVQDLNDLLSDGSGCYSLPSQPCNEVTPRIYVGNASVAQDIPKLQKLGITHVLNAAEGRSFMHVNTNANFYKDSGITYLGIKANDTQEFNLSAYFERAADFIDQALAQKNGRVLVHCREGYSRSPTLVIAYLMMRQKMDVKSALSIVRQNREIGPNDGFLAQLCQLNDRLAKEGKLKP
GDH-TPI inh = GDH-TPI coupling enzyme inhibitors, primary screen, artefact control for M. tuberculosis FBA inhibitor project, biochemical, absorbance, full deck; GDH-TPI coupled enzyme counterscreen, NADH absorbance; inhibition, % at 4.8 µM; 360,000 compounds, 1.2% hits;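 also: 0% = DMSO wells and 100% = wells lacking the enzyme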
RecA intein inh = Mtb RecA intein splicing inhibitors, primary screen, biochemical, fluorescence, HTS; AID 2221, 2009; 290,000 compounds, 0.75% hits; cell-free RecA intein splicing; inhibition, % (no concentration beside the values); Protein RecA (Mycobacterium tuberculosis (strain ATCC 25618 / H37Rv)), P9WHJ3; in the data active = inhibition above about 30%;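 also: 0% = vehicle wells and 100% = reference inhibitor control wells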
The depositor's hits bear a star; i = inactive; . = no result given; + = active, no number. Only some compounds are listed: those with a hit (about 4.7% of all), similar ones and a draw of the others. Rule as the data show it, unless noted: active = inhibition above about 30%; inactive = the rest.

SMILES	Mtb FBA inh	3CLpro inhibitor	CCHF vOTU inh	DUSP3 inh	GDH-TPI inh	RecA intein inh
OCCN=c1cc(-c2ccccc2)oc2ccc(Cl)cc12	1.6	3.4	.	20.0	39.8*	-1.0
Cc1ccc(S(=O)(=O)Nc2nc3ccccc3nc2NCc2ccco2)cc1	21.7	6.8	-11.3	15.5	32.0*	-6.4
Cc1c(Cc2ccccc2)c(=O)oc2cc(O)cc(O)c12	113.9*	2.2	-115.1	3.0	12.5	-58.0
CCOc1cc(S(=O)(=O)NCCc2cccc(C)c2)c(OCC)cc1-n1cnnn1	40.5*	-2.2	5.7	37.9	-0.9	.
NS(=O)(=O)c1ccc(N/N=C/c2ccc[nH]2)c([N+](=O)[O-])c1	-7.7	5.1	22.6	21.7	72.7*	-2.1
O=C1Nc2ccccc2-n2nnnc2C1N1CCN(C(=O)C2CCCO2)CC1 (stereo unspecified)	.	.	1.5	.	.	.
Cc1nn(Cc2ccc(F)cc2)c2sc(C(=O)Nc3ccccc3N3CCOCC3)cc12	3.0	0.0	2.1	17.3	2.6	0.6
Cc1ccc(N(C)S(=O)(=O)c2cccc(C(=O)Oc3ccc4c(C)cc(=O)oc4c3)c2)cc1	131.3*	3.8	-193.9	-3.6	1.5	1.0
CCOC(=O)N1CCN(S(=O)(=O)c2ccc(NC(C)=O)cc2)CC1	-0.3	0.5	13.3	52.0*	-2.5	-6.0
Cc1cc(OCCCCOc2ccc(S(N)(=O)=O)c(C)c2)ccc1S(N)(=O)=O	2.6	-6.2	-2.6	-5.3	2.1	6.1
CCC(CC)C(=O)c1c[nH]c(C(=O)N2CCN(c3ccccc3F)CC2)c1	2.4	3.7	-15.4	16.9	6.3	-0.4
Cc1ccc(/C=N/n2c(C3CCCCC3)n[nH]c2=S)cc1	2.2	3.1	17.1	9.5	0.6	0.0
O=C(N/N=C/c1cccc2ccccc12)c1ccc(CN2CCOCC2)cc1	6.4	-1.5	-1.1	13.0	41.4*	-1.1
Cn1c(NC(=O)c2ccccc2NC(=O)C(C)(C)C)nc2ccccc21	7.8	2.9	1.7	10.8	33.8*	11.2
CC(C)Nc1cc(C(C)(C)C)nc2c(-c3ccccc3)cnn12	29.1*	-3.0	-12.8	16.3	9.6	4.9
Cc1ccc(-c2ccc(/C=N/N3C(=O)C4C5C=CC(C6CC56)C4C3=O)o2)c([N+](=O)[O-])c1 (stereo unspecified)	3.7	1.0	11.4	32.1	21.4	6.0
C[C@H](CO)NC(=O)c1nc[nH]c1C(=O)N[C@@H](C)c1ccccc1	1.0	.	-12.8	.	8.2	.
CCCCCN(C(=O)CCC(=O)OCCOc1cccc(C)c1)c1c(N)n(CCCC)c(=O)[nH]c1=O	1.0	.	6.0	.	-7.2	.
CNC(=O)c1ccc(Nc2nc(-c3ccccc3)nc3ccccc23)cc1	5.6	0.2	12.3	35.8	5.2	5.0
Cc1ccc(C2=N/C(=C/N3CCOCC3)C(=O)O2)cc1	5.1	-5.5	9.6	9.7	38.0*	-0.2
Cc1ccc(CNC(=O)C2CCC(=O)N(CCCN3CCOCC3)C2)cc1 (stereo unspecified)	3.0	4.5	-0.6	33.3	1.0	3.3
Cc1ccc(S(=O)(=O)/N=C/c2ccc(N(C)C)cc2)cc1	-1.5	-6.2	8.9	1.9	35.0*	-6.2
CCOC(=O)c1ccc(N2C(=O)C(O)=C(C(C)=O)C2c2ccc([N+](=O)[O-])cc2)cc1 (stereo unspecified)	-2.6	7.7	8.8	25.0	31.8*	0.7
CCOC(=O)C1=C(CSc2nc(CC)c(C)cc2C#N)OC(N)=C(C#N)C1c1ccccc1 (stereo unspecified)	5.3	2.0	17.3	4.2	13.6	-5.2
COc1ccc(-c2nc(C#N)c(NCCCn3ccnc3)o2)cc1OC	+	2.4	-83.5	-36.4	11.7	-0.8
SMILES	Mtb FBA inh	3CLpro inhibitor	CCHF vOTU inh	DUSP3 inh	GDH-TPI inh	RecA intein inh
CCOC(=O)CCCNC(=O)OC1CC2CC1[C@H]1CCCCN1[C@H]2C (stereo partly specified)	.	.	-4.9	.	.	.
COCCCn1c(=O)c2ccccc2n(Cc2ccccc2)c1=O	2.2	1.4	6.1	20.5	-14.3	3.5
Nc1nn(-c2ccccc2)nc1C(=O)OCc1ccccc1	177.3*	0.5	-73.1	19.1	6.0	-3.3
O=C1NC(=Nc2cccc(O)c2)S/C1=C\c1cccc([N+](=O)[O-])c1	-3.4	6.9	-4.1	18.9	32.4*	0.2
CCn1cc(/C=C(\NC(=O)c2ccc(OC)c(OC)c2)C(=O)N2CCN(C)CC2)c2ccccc21	-1.8	-3.4	-0.4	56.8*	26.7	6.1
COCc1[nH]nc2c1C(c1cccc(C(F)(F)F)c1)N(c1ccc(OC)cc1)C2=O (stereo unspecified)	.	.	23.4	.	.	.
CCn1cc(/C=C(\NC(=O)c2ccccc2F)C(=O)N2CCN(C)CC2)c2ccccc21	0.7	.	7.3	.	38.9*	.
O=C(Nc1ccc2oc(-c3ccccc3)nc2c1)C1CCCO1 (stereo unspecified)	+	1.6	-68.3	-14.5	11.8	-2.7
Nc1c(C(=O)NCc2ccco2)c2nc3ccccc3nc2n1CCc1ccc(F)cc1	27.7*	0.9	-73.7	-29.5	4.4	-56.4
Cc1ccc(C(=O)Nc2ccc([N+](=O)[O-])cn2)o1	-4.9	-1.3	-5.7	-0.9	40.0*	3.8
COc1cc2nc(N3CCN(C(=O)OCc4ccccc4)[C@H](C(=O)NC(C)(C)C)C3)nc(N)c2cc1OC	89.0*	.	-43.7	.	20.2	.
O=C(N=Nc1c(O)[nH]c2ccccc12)Nc1ccccc1	2.1	.	17.3	.	30.7*	.
O=C(O)Cn1c(-c2ccccc2)nc2ccccc21	8.0	0.5	7.4	50.8*	8.7	-0.3
COc1ccc(-c2nc3ccc(C(=O)NCCCN4CCOCC4)cc3nc2-c2ccc(OC)cc2)cc1	4.5	6.8	0.8	-23.7	-7.1	-70.1
COc1ccc([C@@H]2CC(=O)c3c(O)cc(O[C@@H]4O[C@H](CO[C@@H]5O[C@@H](C)[C@H](O)[C@@H](O)[C@H]5O)[C@@H](O)[C@H](O)[C@H]4O)cc3O2)cc1O	5.0	1.4	-3.1	-18.0	7.8	-5.2
C/C(=N\Nc1ccc(C(=O)O)cc1)c1ccc(Br)cc1	1.7	5.1	13.2	10.1	55.8*	-2.7
COc1ccc2cc3[n+](cc2c1OC)CCc1cc2c(cc1-3)OCO2	-2.3	-3.9	15.8	3.9	34.7*	-1.3
OCCN1CCN(C2CCC(c3ccc(F)cc3)c3ccc(F)cc32)CC1 (stereo unspecified)	-3.6	.	-5.1	.	-11.7	6.6
Cn1c(=NC(=O)c2ccco2)sc2ccccc21	-0.6	-0.2	17.6	19.7	33.5*	1.2
Cc1cc(C(=O)NN=Cc2ccc(-c3ccc(F)cc3)o2)c(C)o1	4.6	.	0.4	.	53.3*	.
C=CCNC(=O)/C(=C\C=C\c1ccccc1)NC(=O)c1ccc(OCCCC)cc1	3.2	4.8	13.9	13.0	35.3*	8.2
CCN(CC)c1ccc(/C=N/n2c(C)cc(C)cc2=O)cc1	-1.8	-1.4	6.2	-15.0	33.0*	-0.5
